Compounds with a hit are over-represented: about 9.9% of the library has one in this group of screens.
JMJD2E inh: JMJD2E (human) inhibition; B2RXH2; JMJD2E catalytic domain, FDH-coupled NADH fluorescence (FDH is formaldehyde dehydrogenase); Potency, µM (highest dose often 57.1 µM), without a hit: at the highest dose activity change, negative = inhibition, usual class: inhibitors; 230,000 tested, 1.6% active;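 further: 0% = wells with enzyme and -100% = buffer wells without enzyme; nearly all actives have a fitted effect of over 50% in size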
Tau FP inhib: blocks human tau fibril formation measured by polarization; P10636; K18 P301L tau heparin fibrillization, Alexa594 FP, 6 h; Potency, µM (series often up to 57.7 µM), for the others: at the highest dose activity, negative = inhibition, usual class: inhibitors; 280,000 tested, 0.39% active; active means well fitted curve in the direction sought with a large enough effect; inconclusive means small, poorly fitted or top-dose-only effect, or another doubt; inactive means no such curve, though single readings can be large; an effect the other way counts as inactive or inconclusive; further: nearly all actives have a fitted effect of over 55% in size
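Quantitative HTS format: compounds meet 15 uM recombinant K18 P301L tau and Alexa 594-tau tracer in 100 mM sodium acetate pH 7; 20 uM heparin triggers fibrillization at 37 C over 6 hr; FP gives the signal.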
ALDH1A1 inh: inhibitors of human aldehyde dehydrogenase 1A1; 220,000 tested, 7.3% active; Purified ALDH1A1, NADH fluorescence, propionaldehyde substrate; P00352; Potency, µM (top dose mostly 75.3 µM), for the others: at the highest dose activity, negative = inhibition, usual class: inhibitors;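 further: plate controls were no enzyme wells and a reference inhibitor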
Target sequence (P00352 whole entry, looked up): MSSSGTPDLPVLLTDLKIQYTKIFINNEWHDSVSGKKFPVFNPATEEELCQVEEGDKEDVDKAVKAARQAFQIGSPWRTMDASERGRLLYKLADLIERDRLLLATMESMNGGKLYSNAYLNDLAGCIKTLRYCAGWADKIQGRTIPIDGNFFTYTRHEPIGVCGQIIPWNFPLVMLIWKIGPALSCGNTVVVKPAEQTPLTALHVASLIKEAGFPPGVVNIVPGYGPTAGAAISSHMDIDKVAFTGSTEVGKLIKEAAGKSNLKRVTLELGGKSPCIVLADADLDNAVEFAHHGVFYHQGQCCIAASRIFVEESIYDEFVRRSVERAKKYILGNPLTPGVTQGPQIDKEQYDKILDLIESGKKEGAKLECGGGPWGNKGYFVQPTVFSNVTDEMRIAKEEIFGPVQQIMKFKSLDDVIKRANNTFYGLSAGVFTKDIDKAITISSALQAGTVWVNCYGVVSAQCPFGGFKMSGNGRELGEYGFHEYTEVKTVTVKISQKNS
HPGD inh: inhibitors of human 15-hydroxyprostaglandin dehydrogenase (HPGD) | Potency, µM, for the others: at the top dose activity change, negative = inhibition, usual class: inhibitors | P15428 | purified HPGD, NADH fluorescence kinetic, PGE2 substrate | AID 894 | 150,000 tested, 4.3% active
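20 nM HPGD preincubated 15 min at room temperature with compound in 50 mM Tris-HCl pH 8, 0.01% Tween 20. Started with 1 mM NAD+ and 30 uM prostaglandin E2; NADH fluorescence (360/450 nm) read 5 times over 30-s intervals, last minus first.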
Tau fibril ThT: tau fibrillization inhibition (ThT binding); P10636; recombinant tau K18 P301L, heparin-induced fibrillization, ThT fluorescence; Potency, µM (top dose mostly 57.4 µM), for inactives: at the highest dose activity, negative = inhibition, hits mostly inhibitors; 270,000 tested, 2.1% active; AID 1460; active means well fitted curve in the direction sought with a large enough effect; inconclusive means small, poorly fitted or top-dose-only effect, or another doubt; inactive means no such curve, though single readings can be large; an effect the other way counts as inactive or inconclusive; further: nearly all actives have a fitted effect of over 55% in size
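Aggregation was driven by heparin (20 uM final) acting on recombinant tau […] bearing P301L in 100 mM sodium acetate pH 7; fibrils were detected with Thioflavin T.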
Tau fluor cs: counter-screen for tau fibril formation inhibitors | 280,000 tested, 0.93% active | Potency, µM (highest dose often 57.7 µM), inactives show top-dose activity change, negative = decrease | tau K18 P301L (four-repeat tau fragment) Alexa594 fluorescence, heparin fibrillization | AID 1463; active means well fitted curve in the direction sought with a large enough effect; inconclusive means small, poorly fitted or top-dose-only effect, or another doubt; inactive means no such curve, though single readings can be large; an effect the other way counts as inactive or inconclusive; further: nearly all actives have a fitted effect of over 55% in size
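Human K18 P301L tau (15 uM unlabeled plus 0.24 uM Alexa 594-labeled, final) in 100 mM sodium acetate pH 7 was mixed with compound and 20 uM heparin and incubated 6 hr at 37 C.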
Starred values were filed as active, the others as inactive; ? = inconclusive; . = no result given; [ ] = dose if it differs, or a comment. Unless noted, the call rests on the fitted dose curve; in most records, active means well fitted inhibition curve with a large enough effect (not every such curve was filed as active); inconclusive means small, poorly fitted or top-dose-only effect, or another doubt; inactive means no such curve, though single readings can be large or run the other way. Unless noted, on the % scale 0 is the no-effect control and ±100 the full control effect; potency means the concentration at half of the fitted maximal effect.

SMILES	JMJD2E inh	Tau FP inhib	ALDH1A1 inh	HPGD inh	Tau fibril ThT	Tau fluor cs
Cc1ccc(NC(=O)C2CCCN(S(=O)(=O)c3cn(C(C)C)cn3)C2)c(C)c1 (stereo unspecified)	.	?	.	.	4%	6%
CCn1c(SCC(=O)c2ccc(C)cc2)nnc1-c1ccncc1	3%	-1%	?	32µM*	-6%	-11%
Cc1ccc(-c2cc3ncc(C(=O)c4cc([N+](=O)[O-])ccc4O)cn3n2)cc1	.	3%	.	.	10µM*	-29%
O=C(NCCO)c1ccc(CSc2nc3ccccc3[nH]2)cc1	3%	-3%	1%	25µM*	-2%	-3%
CCCC(=O)NC(=S)NNC(=O)c1ccc([N+](=O)[O-])cc1	2%	2%	18µM*	-10%	-15%	0%
Cc1ccc(-c2nsc(SCC(=O)NCC3CCCO3)n2)cc1 (stereo unspecified)	6%	-5%	5%	.	-7%	-15%
Cc1cccc(NC(=O)CN(c2ccc(F)cc2)S(C)(=O)=O)c1	5%	9%	?	.	?	4%[2.34 µM]
Oc1cc(O)c2c(c1)O[C@H](c1ccc(O)c(O)c1)[C@@H](O)C2	25µM*	-8%	?	-8%	-8%	?
CSc1nnc2c3cc(C)ccc3n(Cc3ccccc3)c2n1	-3%	0%	14µM*	?	?	-4%
O=C(O)/C=C\C(=O)Nc1ccc(N2CCN(c3cccc(Cl)c3)CC2)cc1	-15%	-1%	28µM*	.	?	-18%
COc1ccccc1N(CC(=O)Nc1ccc2c(c1)OCO2)S(=O)(=O)c1ccc(C)cc1	.	8%	.	.	?	?
O=C(NCCCN1CCCC1=O)C1CCCO1 (stereo unspecified)	1%	0%	10%	.	6%	-2%
Cc1ccccc1C(=O)NCc1nnc(SCC(=O)N2c3ccccc3Sc3ccccc32)n1C	5%	4%	25µM*	-5%	-19%	-6%
COc1ccc(N=CC2=C(O)c3ccccc3C2=O)cc1	12%	-8%	2%	-12%	2.2µM*	-14%
CC(=O)c1ccc(N2CCN(c3ccc(S(=O)(=O)NCCCN(C)C)cc3[N+](=O)[O-])CC2)cc1	-4%	4%	19µM*	.	10µM*	-9%
O=C(NNC(=O)c1cc2cc(OC(F)(F)F)ccc2[nH]1)c1cccc(C(F)(F)F)c1	-4%	?	.	.	-2%	-11%
C/C(=N\NC(=O)CSc1ncccn1)c1ccc2c(c1)OCCO2	-3%	4%	?	.	-16%	-3%
OCCNCC12CC3CC(CC(C3)C1)C2	-3%	4%	2%	.	9%	16%
CC(C)c1ccc(-c2nnc(N)s2)cc1	?	-2%	2%	35µM*	-16%	-4%
COCCn1c(SCC(=O)Nc2ccccc2OC)nc2c(oc3ccccc32)c1=O	-19%	12%	?	.	-9%	-3%
Brc1ccc(NC2=Nc3ccccc3CC2)cc1	6%	0%	-5%	?	-15%	-22%
O=C(O/N=C\c1ccc(N2CCCCC2)c([N+](=O)[O-])c1)c1c(F)cccc1F	12%	4%	18µM*	-20%	?	-28%
COC(=O)/C=C(\C)N=Nc1c(O)[nH]c2ccccc12	8%	-6%	.	.	11µM*	-20%
Cc1ccc(C(C)C)c(OCC(=O)Nc2cc(-c3nc4ccccc4[nH]3)ccc2C)c1	.	-17%	.	.	-8%	?
COc1ccc(NC(=O)Nc2nc3ccccc3s2)cc1	2%	?	.	.	?	8.9µM*[quencher]

Source: PubChem BioAssay
